# In PubChem BioAssay (Tox21):
# Where “and” joins values, the source holds several entries; their conditions need not be identical. Equal entries are not always repeated. Inconclusive results are not listed. A call without a number means that no potency is given here. More than one record can exist for a structure, and the calls need not agree. Calls of active or inactive are those of the source. Unless noted, calls come from the whole dose curve; as a rule, active = well fitted curve in the direction sought with a large enough effect in the repeat runs; inconclusive = weak or mixed curves; inactive = no such curve, though single readings can be large; an effect the other way counts as inactive or inconclusive.
# Assays:
# [1] = qHTS assay to identify small molecule antagonists of the estrogen receptor alpha (ER-alpha) signaling pathway using the BG1 cell line in the presence of 0.1 nM 17-beta-estradiol - cell viability counter screen (AID 1259241); note: nearly all actives have a fitted effect of over 40% in size; note: potency is the fitted concentration of half-maximal effect
# Procedure, shortened: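 Cells were plated and left 24 hr, compounds in DMSO were pinned in, 17beta-estradiol was added to 0.1 nM final, and after 22 hr CellTiter-Fluor reagent was added for 30 min before fluorescence was read.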
# [2] = qHTS assay to identify small molecule antagonists of the androgen receptor (AR) signaling pathway using the MDA cell line in the presence of 0.5 nM R1881 - cell viability counter screen (AID 1259242); note: nearly all actives have a fitted effect of over 45% in size; note: potency is the fitted concentration of half-maximal effect
# Procedure, shortened: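 Human breast carcinoma MDA-kb2 cells, cultured without CO2, receive compounds alongside 0.5 nM (final) R1881 agonist. After 16 hr at 37C, viability is taken as live-cell protease signal.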
# [3] = qHTS assay to identify small molecule HDAC inhibitors (AID 1259364);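 note: wild-type HCT-116 cells with endogenous class I/II HDAC activity; top concentration of the series differs between compounds; nearly all actives have a fitted effect of over 45% in size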
# Procedure, shortened: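 After a 2 hr compound incubation (37C, 5% CO2), HCT-116 cells seeded at 1,500/well the day before received HDAC-Glo reagent; signal read as luminescence after 30 min at room temperature.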
# [4] = qHTS assay to identify small molecule HDAC inhibitors - cell viability counter screen (AID 1259365); note: nearly all actives have a fitted effect of over 50% in size; note: potency is the fitted concentration of half-maximal effect
# Procedure, shortened: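 Counter screen in wild-type HCT-116 cells: compounds dissolved in DMSO are pin-transferred onto overnight-plated cells and left 2hr at 37C. ATP-based CellTiter-Glo luminescence then measures viable cells.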
# [5] = qHTS assay to identify small molecule antagonists of the sonic hedgehog signaling (Shh) pathway - cell viability counter screen (AID 1259367); note: nearly all actives have a fitted effect of over 55% in size; note: potency is the fitted concentration of half-maximal effect
# Procedure, shortened: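 Viability was read by CellTiter-Fluor fluorescence in the same wells, reagent added 23 hr into compound treatment and incubated 1 hr at 37C. The 3T3 Gli1-Luc reporter cells (2,000/well) received conditioned medium after compound and ran 24 hr.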
# [6] = qHTS assay to identify small molecule agonists of the sonic hedgehog signaling (Shh) pathway (AID 1259368; calls by dose curve; note: nearly all actives have a fitted effect of over 15% in size; note: potency is the fitted concentration of half-maximal effect)
# Procedure, shortened: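 Stable NIH/3T3 Gli1-Luc reporter clone; 24 hr cpd exposure after a 4 hr settling period; luminescence endpoint.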
# [7] = qHTS assay to identify small molecule agonists of the sonic hedgehog signaling (Shh) pathway - cell viability counter screen (AID 1259366); note: nearly all actives have a fitted effect of over 50% in size; note: potency is the fitted concentration of half-maximal effect
# Procedure, shortened: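 Cells are plated at 2,000 per well and left 4hr at 37C, 5% CO2 before compound addition. After 23hr of treatment, CellTiter-Fluor reagent is added for 1hr at 37C and fluorescence is measured.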
# [8] = target: Estrogen receptor (Homo sapiens) (UniProt P03372); assay: qHTS assay to identify small molecule antagonists of the estrogen receptor alpha (ER-alpha) signaling pathway using the BG1 cell line in the presence of 0.1 nM 17-beta-estradiol (AID 1259244); note: nearly all actives have a fitted effect of over 50% in size; note: potency is the fitted concentration of half-maximal effect
# Procedure, shortened: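 Seeding of stripped-serum-adapted VM7Luc4E2 cells, 24 h attachment, compound transfer, then 0.1 nM final 17beta-estradiol; after 22 h incubation, ONE-Glo reagent and luminescence reading.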
# [9] = qHTS assay to identify small molecule phospholipidosis (PLD) inducers (AID 1259344; active = well fitted curve in the direction sought with a large enough effect; an effect the other way counts as inactive or inconclusive)
# Procedure, shortened: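 Phospholipid accumulation was scored by imaging: fixed, Hoechst-counterstained HepG2 cells stained with LipidTOX Red after 24 h compound exposure at 37 C. Read-outs were pit count and pit intensity per well or per cell, with amiodarone and DMSO controls.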
# [10] = target: Androgen receptor (Homo sapiens) (UniProt P10275); assay: qHTS assay to identify small molecule antagonists of the androgen receptor (AR) signaling pathway using the MDA cell line in the presence of 0.5 nM R1881 (AID 1259243); note: nearly all actives have a fitted effect of over 50% in size; note: potency is the fitted concentration of half-maximal effect
# Procedure, shortened: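 Cells: MDA-kb2 (MMTV-luc). Stimulus: 0.5 nM R1881. Time: 16 hr, 37C, no CO2. Detection: ONE-Glo luminescence after 30 min at RT.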
# Estrogen receptor (Homo sapiens), sequence (P03372 whole entry, looked up): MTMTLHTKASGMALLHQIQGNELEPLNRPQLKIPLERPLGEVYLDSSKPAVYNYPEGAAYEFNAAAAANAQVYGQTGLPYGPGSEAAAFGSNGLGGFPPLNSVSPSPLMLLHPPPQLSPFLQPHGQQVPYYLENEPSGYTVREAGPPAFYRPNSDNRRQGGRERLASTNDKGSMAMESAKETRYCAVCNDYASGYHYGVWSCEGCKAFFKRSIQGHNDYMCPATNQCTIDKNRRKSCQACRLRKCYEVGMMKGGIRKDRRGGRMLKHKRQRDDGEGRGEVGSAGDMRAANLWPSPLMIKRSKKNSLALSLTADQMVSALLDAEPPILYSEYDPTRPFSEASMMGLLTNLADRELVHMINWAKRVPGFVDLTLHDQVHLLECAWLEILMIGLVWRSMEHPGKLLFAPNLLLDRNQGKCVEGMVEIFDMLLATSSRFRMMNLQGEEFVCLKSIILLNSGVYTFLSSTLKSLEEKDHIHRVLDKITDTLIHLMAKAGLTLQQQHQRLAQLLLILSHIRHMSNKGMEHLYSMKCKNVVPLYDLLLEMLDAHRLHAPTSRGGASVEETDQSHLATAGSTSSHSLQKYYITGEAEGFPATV
# Androgen receptor (Homo sapiens), sequence (P10275 whole entry, looked up): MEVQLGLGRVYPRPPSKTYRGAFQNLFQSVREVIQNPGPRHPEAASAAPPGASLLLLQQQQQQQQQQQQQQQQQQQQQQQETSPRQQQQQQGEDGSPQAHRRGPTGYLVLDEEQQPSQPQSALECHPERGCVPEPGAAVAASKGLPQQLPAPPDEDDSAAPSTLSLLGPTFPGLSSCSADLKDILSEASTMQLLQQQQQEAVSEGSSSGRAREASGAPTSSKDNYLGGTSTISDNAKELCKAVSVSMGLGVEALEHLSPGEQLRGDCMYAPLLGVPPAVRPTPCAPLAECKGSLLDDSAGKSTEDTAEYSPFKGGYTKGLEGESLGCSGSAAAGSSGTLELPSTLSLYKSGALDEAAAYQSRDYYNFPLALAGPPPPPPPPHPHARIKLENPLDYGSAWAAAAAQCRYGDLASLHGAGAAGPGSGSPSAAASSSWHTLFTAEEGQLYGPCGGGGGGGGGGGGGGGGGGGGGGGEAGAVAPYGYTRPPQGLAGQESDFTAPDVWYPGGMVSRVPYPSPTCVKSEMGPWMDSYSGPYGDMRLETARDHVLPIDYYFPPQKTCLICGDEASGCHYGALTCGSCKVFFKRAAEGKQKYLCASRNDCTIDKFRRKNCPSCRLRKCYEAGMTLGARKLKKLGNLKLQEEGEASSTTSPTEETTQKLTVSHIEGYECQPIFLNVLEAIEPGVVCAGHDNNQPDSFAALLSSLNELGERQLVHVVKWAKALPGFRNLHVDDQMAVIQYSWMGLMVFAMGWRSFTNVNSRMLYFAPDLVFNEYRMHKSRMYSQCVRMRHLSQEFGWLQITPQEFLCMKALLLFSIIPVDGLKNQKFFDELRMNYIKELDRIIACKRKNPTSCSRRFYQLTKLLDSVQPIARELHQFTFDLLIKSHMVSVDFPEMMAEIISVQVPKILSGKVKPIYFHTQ
Structure (SMILES),Potency [1],Potency [2],Potency [3],Potency [4],Potency [5],Potency [6],Potency [7],Potency [8],outcome [9],Potency [10]
CNN,inactive,inactive,inactive,inactive,inactive,inactive,,,,
[C-]1=CC=CC1.[Cl][Zr+2][Cl].c1cc[cH-]c1,inactive,inactive,inactive,inactive,inactive,inactive,,,,
CCCCCON=O,inactive,inactive,inactive,,inactive,inactive,inactive,,,
CC1(C)[C@H](/C=C2\CCSC2=O)[C@@H]1C(=O)OCc1coc(Cc2ccccc2)c1,inactive,inactive,inactive,inactive,inactive,inactive,,,,
c1cc[n+]2c(c1)-c1cccc[n+]1CC2,26.6 µM (active),,inactive,inactive,inactive,inactive,,26.6 µM (active),,
CCN(CC)CCN1C(=O)CN=C(c2ccccc2F)c2cc(Cl)ccc21,inactive,inactive,inactive,,inactive,inactive,inactive,,,
N#Cc1ccc(N(CC(N)=O)CC(F)(F)F)cc1C(F)(F)F,inactive,,inactive,,inactive,inactive,inactive,inactive,,
Brc1cccc(-c2ccccc2)c1,inactive,inactive,inactive,,inactive,inactive,inactive,,,
Oc1cccc(Cl)c1Cl,inactive,,inactive,inactive,inactive,inactive,,inactive,,
COc1c2c(cc3c1OCO3)CCN(C)C2,inactive,,inactive,inactive,inactive,inactive,,inactive,inactive,
Cc1c([N+](=O)[O-])cc2c(c1[N+](=O)[O-])C(C)(C)CC2(C)C,inactive,inactive,inactive,,inactive,inactive,inactive,,,
CCn1cc[n+](C)c1 (tested in a mixture with another compound),inactive,inactive,inactive,,inactive,inactive,inactive,,,
CCN(CC)C(=S)S,15.3 µM (active),,inactive,inactive,7.65 µM (active) and inactive,inactive,38.9 µM (active) and 13.6 µM (active) and 27.3 µM (active),13.6 µM (active),,
C[C@H]1[C@H](c2ccc(Cl)cc2)SC(=O)N1C(=O)NC1CCCCC1,inactive,,inactive,inactive,inactive,inactive,inactive,61.1 µM (active),,48.6 µM (active)
COC(=O)C(C)N(C(=O)c1ccco1)c1c(C)cccc1C (stereo not given),inactive,inactive,inactive,inactive,inactive,inactive,,,,
CC(=O)[O][Sn]([c]1ccccc1)([c]1ccccc1)[c]1ccccc1,0.545 µM (active),0.306 µM (active),inactive,54.5 µM (active),109 nM (active),inactive,,,,
CC1=C2C[C@H]3[C@@H](CC=C4C[C@@H](O)CC[C@@]43C)[C@@H]2CC[C@]12O[C@@H]1C[C@H](C)CN[C@H]1[C@H]2C,inactive,,inactive,inactive,inactive,inactive,inactive,inactive,,inactive
O=S(=O)(O)F,inactive,,inactive,inactive,inactive,inactive,inactive,inactive,,
CC(C)N(C(=O)CCl)c1ccccc1,inactive,,inactive,inactive,30.6 µM (active) and 24.3 µM (active),inactive,68.6 µM (active) and 9.69 µM (active),27.3 µM (active) and 54.5 µM (active),,19.3 µM (active)
COCCC#N,inactive,inactive,inactive,,inactive,inactive,inactive,,,
CCC(C)Nc1c([N+](=O)[O-])cc(C(C)(C)C)cc1[N+](=O)[O-] (stereo not given),inactive,inactive,inactive,inactive,inactive,inactive,,,,
CC(=O)[O-].CC(=O)[O-].[Co+2],inactive,inactive,inactive,inactive,,54.5 µM (active),,,,
CCOP(=O)(OCC)Oc1nc(Cl)c(Cl)cc1Cl,inactive,,,inactive,inactive,inactive,inactive,,,inactive
N#Cc1c[nH]cc1-c1cccc2c1OC(F)(F)O2,inactive,,inactive,inactive,inactive,inactive,inactive,24.3 µM (active),,
C[C@]12CC[C@H]3[C@@H](CCC4=CC(=O)CC[C@@H]43)[C@@H]1CC[C@@H]2OC(=O)CCc1ccco1,inactive,,inactive,,inactive,inactive,inactive,,,inactive
C1=CCC=C1,inactive,inactive,inactive,inactive,inactive,inactive,,,,
